We go through 40 compounds from PubChem BioAssay.

Activity calls are given as the source filed them. Cut-off read from the data, not from the text of the source, unless noted: active = inhibition above about 42%; inactive = the rest.

Tested on in one test: not listed separately
Put plainly: StAR promoter reporter inhibitors, counter-screen for LRH-1 inverse agonist project, cell-based, luminescence, high throughput (AID 651611; in the data active = inhibition above about 28%). Conditions: StAR promoter luciferase reporter counterscreen, at 3.6 µM, hits give high values.
`CN(C)CCN1C(=O)c2cccc3cc([N+](=O)[O-])cc(c23)C1=O`: the inhibition is 67% (active).
The same measure, in the same setting: then `CC(C)C(=O)NC(c1ccc(Cl)cc1Cl)c1ccc2cccnc2c1O` (stereo not given), with 48.2% (active); and `Brc1ccc2c(c1)-c1ccccc1C1=NCCN12`, with 39% (active); and `Cc1cc(C)c(CN2CCN(C(=O)Cn3cnc4c(NCc5ccccc5)ncnc43)CC2)c(C)c1`, with 35% (active).
Still for that read-out and setting: the figure for `Cc1ccc2occ(/C=N/NC(=O)c3ccccc3O)c(=O)c2c1` is 14.5% (inactive); for `CCN(CC)C1=CC(=[N+]2CCCC2)CC(C)(C)C1` it is 17.4% (inactive).
Take `Cc1ccc(S(=O)(=O)/N=C(\CCl)N2CCOCC2)cc1`: the inhibition is 23.9% (inactive).
`Cc1cc2[nH]c3c(c[n+](C)c4ccccc34)c2cc1C`: the inhibition is 41.7% (active).
On the same count and under the same terms, the figure for `Cc1ccc(Oc2ccc(OCC(=O)Nc3ccncc3)cc2)cc1` is 35.7% (active); for `CCN(CC)CCn1nc2c3c(cccc3c1=O)-c1ccccc1-2` it is 54.2% (active); for `Clc1ccc(-c2nnc(CSc3nnc(-c4cccs4)n3Cc3ccccc3)o2)cc1` it is 5.56% (inactive).
Turning to `O=C(NCc1ccccc1)c1cccc(NC(=O)c2ccccc2)c1`, the inhibition is 32.8% (active).
Still for that read-out and setting: the figure for `Cc1sc2ncnc(NCC3COc4ccccc4O3)c2c1C` (stereo not given) is 18% (inactive).
The same measure, in the same setting: the figure for `Cc1ccc(/C=C2/CNC/C(=C/c3ccc(C)cc3)C2=O)cc1` is 47% (active); for `CCN(CC)S(=O)(=O)c1cc(NC(=O)CNc2cccc(S(=O)(=O)N3CCCC3)c2)ccc1C` it is 21.6% (inactive).
As for `O=C(CSc1nnc(Cn2nnc3ccccc32)o1)N(Cc1ccc(F)cc1)c1ccccc1`, the inhibition was 24.2% (inactive).
The same measure, in the same setting: the figure for `Cc1cccc(-n2ncc3c2CCCC3NC(=O)c2ccncc2)c1C` (stereo not given) is 14.7% (inactive); for `CC(=O)Nc1ccc(Nc2c3ccccc3nc3ccccc23)cc1` it is 62.5% (active).
The same measure, in the same setting: then `Cc1nc2ccc(NC(=O)c3cc(S(=O)(=O)N(C)c4ccccc4)ccc3Cl)cc2s1`, with 30.4% (active); and `O=C(Nc1nonc1NC(=O)c1cccs1)c1cccs1`, with 30.2% (active); and `CCCCCCCCNc1ncnc2ccccc12`, with 22.2% (inactive).
Regarding `CN(C(=O)c1cccc(NC(=O)Cc2ccc(NC(=O)C3CCCN(C(=O)CCc4ccccc4)C3)cc2)c1)C1CCCCC1` (stereo not given), the inhibition is 24.3% (inactive).
Still for that read-out and setting: then `COc1ccc(CC(=O)Nc2cccc(S(=O)(=O)N3CCCCCC3)c2)cc1OC`, with 20.2% (inactive).
As for `CCc1c(C)nc2ncnn2c1NCCc1ccc(OC)cc1`, the inhibition is 46.9% (active).
Same read-out and setting: the figure for `CN(C)c1ccc(Sc2ccc3nc(N)nc(N)c3c2)cc1` is 60.9% (active); for `CC(=O)Nc1ccccc1OCC(=O)c1cc(C)n(Cc2cccs2)c1C` it is 28.7% (active).
The same measure, in the same setting: the figure for `O=C1c2cccc3cc([N+](=O)[O-])cc(c23)C(=O)N1CCN1CCCC1` is 13.3% (inactive).
The same measure, in the same setting: then `Cc1cccc(-n2c(CNC(=O)c3ccccc3)nnc2SCC(=O)Nc2nccs2)c1`, with 10.2% (inactive).
For `NS(=O)(=O)c1ccc(N=Nc2c(O)[nH]c3ccc(Br)cc23)cc1`, the inhibition was 38.4% (active).
Still for that read-out and setting: the figure for `COc1cc2c(oc(=O)c3cc(C)cc(OC)c32)c2c(C3OC(C)C(O)C(C)(O)C3O)ccc(O)c12` (stereo not given) is 50.6% (active); for `CC1(C)CC(N2CCCC2)=CC(=[N+]2CCCC2)C1` it is 12% (inactive); for `CCOC(=O)c1cc(C#N)c(N2CCN(C(=O)c3cccc(C(F)(F)F)c3)CC2)nc1C(F)(F)F` it is 15.5% (inactive).
On the same count and under the same terms, the figure for `COc1cccc2c1C(=O)c1c(O)c3c(c(O)c1C2=O)C[C@@](O)(C(=O)CO)C[C@@H]3OC1CC(N)C(O)C(C)O1` (stereo not given in full) is -14.6% (inactive); for `CN(C)CCNc1ccc2ncn3c4ccc(O)cc4c(=O)c1c23` it is 49.3% (active).
On the same count and under the same terms, the figure for `CCN(CC(=O)Nc1ccc(NC(C)=O)cc1)C(=O)C1(c2ccc(Cl)cc2)CCC1` is -2.92% (inactive); for `COc1cccc2c1C(=O)c1c(O)c3c(c(O)c1C2=O)CC(O)(C(C)=O)CC3OC1CC(O)C(O)C(C)O1` (stereo not given) it is 29.2% (active).
As for `Cc1ccc(C#CC[N+]2(CC#Cc3ccc(C)cc3)CCCCC2)cc1`, the inhibition is 40.5% (active).
Take `O=C(N/N=C/c1ccc(O)cc1)c1ccc(COc2cc(Cl)ccc2Cl)o1`: the inhibition was 22.3% (inactive).
The same measure, in the same setting: the figure for `CCCCn1c2c(c(=N)c3c1CCC3)CCC2` is 26.5% (inactive).
As to `Cc1c(C(C)C)c(=O)n(-c2ccc(S(=O)(=O)NCc3ccccc3)cc2)n1C`, the inhibition is 16.5% (inactive).

The target of another test is Nuclear receptor subfamily 5 group A member 2 (Homo sapiens) (UniProt O00482). The test is described as follows: NR5A2 activity suppression in reporter cells – cell-based, luminescence, confirmation (AID 651613).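 Note: HEK293T cells co-transfected with LRH-1 and StAR promoter luciferase reporter; 0% = vehicle wells and 100% = parental cells lacking receptor.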 Conditions: cell-based LRH-1 luciferase reporter, inverse agonism; at 3.6 µM; hits give high values.
Sequence of Nuclear receptor subfamily 5 group A member 2 (Homo sapiens) (O00482 whole entry, looked up): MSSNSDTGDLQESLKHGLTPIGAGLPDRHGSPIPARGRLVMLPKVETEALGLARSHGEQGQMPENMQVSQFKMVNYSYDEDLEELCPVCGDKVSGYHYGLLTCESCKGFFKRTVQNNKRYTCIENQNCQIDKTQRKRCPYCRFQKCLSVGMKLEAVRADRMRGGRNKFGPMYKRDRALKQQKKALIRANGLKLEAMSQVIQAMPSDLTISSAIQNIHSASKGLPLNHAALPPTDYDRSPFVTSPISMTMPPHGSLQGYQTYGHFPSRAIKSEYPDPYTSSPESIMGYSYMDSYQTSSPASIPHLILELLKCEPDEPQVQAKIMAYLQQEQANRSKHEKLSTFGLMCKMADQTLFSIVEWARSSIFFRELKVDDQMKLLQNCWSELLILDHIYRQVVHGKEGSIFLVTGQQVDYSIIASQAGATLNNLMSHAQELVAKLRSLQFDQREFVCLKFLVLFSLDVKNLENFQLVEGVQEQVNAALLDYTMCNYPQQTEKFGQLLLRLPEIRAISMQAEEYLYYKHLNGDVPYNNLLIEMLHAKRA
In the case of `CN(C)CCN1C(=O)c2cccc3cc([N+](=O)[O-])cc(c23)C1=O`, the inhibition is 96.7% (active).
Still for that read-out and setting: then `CC(C)C(=O)NC(c1ccc(Cl)cc1Cl)c1ccc2cccnc2c1O` (stereo not given), with 35.2% (inactive).
On the same count and under the same terms, the figure for `Brc1ccc2c(c1)-c1ccccc1C1=NCCN12` is 104% (active).
Still for that read-out and setting: then `Cc1cc(C)c(CN2CCN(C(=O)Cn3cnc4c(NCc5ccccc5)ncnc43)CC2)c(C)c1`, with 54.1% (active); and `Cc1ccc2occ(/C=N/NC(=O)c3ccccc3O)c(=O)c2c1`, with 3.45% (inactive); and `CCN(CC)C1=CC(=[N+]2CCCC2)CC(C)(C)C1`, with 61.9% (active).
Regarding `Cc1ccc(S(=O)(=O)/N=C(\CCl)N2CCOCC2)cc1`, the inhibition is 50.2% (active).
Same read-out and setting: then `Cc1cc2[nH]c3c(c[n+](C)c4ccccc34)c2cc1C`, with 100% (active).
On the same count and under the same terms, the figure for `Cc1ccc(Oc2ccc(OCC(=O)Nc3ccncc3)cc2)cc1` is 79.2% (active); for `CCN(CC)CCn1nc2c3c(cccc3c1=O)-c1ccccc1-2` it is 84.5% (active); for `Clc1ccc(-c2nnc(CSc3nnc(-c4cccs4)n3Cc3ccccc3)o2)cc1` it is 51.7% (active).
On the same count and under the same terms, the figure for `O=C(NCc1ccccc1)c1cccc(NC(=O)c2ccccc2)c1` is 52.4% (active).
Turning to `Cc1sc2ncnc(NCC3COc4ccccc4O3)c2c1C` (stereo not given), the inhibition is 62% (active).
Same read-out and setting: then `Cc1ccc(/C=C2/CNC/C(=C/c3ccc(C)cc3)C2=O)cc1`, with 79.3% (active); and `CCN(CC)S(=O)(=O)c1cc(NC(=O)CNc2cccc(S(=O)(=O)N3CCCC3)c2)ccc1C`, with 61.7% (active); and `O=C(CSc1nnc(Cn2nnc3ccccc32)o1)N(Cc1ccc(F)cc1)c1ccccc1`, with 63% (active).
Take `Cc1cccc(-n2ncc3c2CCCC3NC(=O)c2ccncc2)c1C` (stereo not given): the inhibition is 54.5% (active).
For `CC(=O)Nc1ccc(Nc2c3ccccc3nc3ccccc23)cc1`, the inhibition was 106% (active).
As for `Cc1nc2ccc(NC(=O)c3cc(S(=O)(=O)N(C)c4ccccc4)ccc3Cl)cc2s1`, the inhibition is 57.5% (active).
On the same count and under the same terms, the figure for `O=C(Nc1nonc1NC(=O)c1cccs1)c1cccs1` is 64.1% (active); for `CCCCCCCCNc1ncnc2ccccc12` it is 63.7% (active).
With `CN(C(=O)c1cccc(NC(=O)Cc2ccc(NC(=O)C3CCCN(C(=O)CCc4ccccc4)C3)cc2)c1)C1CCCCC1` (stereo not given), the inhibition is 49.4% (active).
Take `COc1ccc(CC(=O)Nc2cccc(S(=O)(=O)N3CCCCCC3)c2)cc1OC`: the inhibition is 65.6% (active).
In the case of `CCc1c(C)nc2ncnn2c1NCCc1ccc(OC)cc1`, the inhibition is 53.9% (active).
Turning to `CN(C)c1ccc(Sc2ccc3nc(N)nc(N)c3c2)cc1`, the inhibition is 107% (active).
The same measure, in the same setting: the figure for `CC(=O)Nc1ccccc1OCC(=O)c1cc(C)n(Cc2cccs2)c1C` is 21.5% (inactive); for `O=C1c2cccc3cc([N+](=O)[O-])cc(c23)C(=O)N1CCN1CCCC1` it is 91.6% (active).
As to `Cc1cccc(-n2c(CNC(=O)c3ccccc3)nnc2SCC(=O)Nc2nccs2)c1`, the inhibition is 10.1% (inactive).
Consider `NS(=O)(=O)c1ccc(N=Nc2c(O)[nH]c3ccc(Br)cc23)cc1`, for which the inhibition was 23.4% (inactive).
Take `COc1cc2c(oc(=O)c3cc(C)cc(OC)c32)c2c(C3OC(C)C(O)C(C)(O)C3O)ccc(O)c12` (stereo not given): the inhibition is 93.8% (active).
Consider `CC1(C)CC(N2CCCC2)=CC(=[N+]2CCCC2)C1`, for which the inhibition is 62% (active).
Consider `CCOC(=O)c1cc(C#N)c(N2CCN(C(=O)c3cccc(C(F)(F)F)c3)CC2)nc1C(F)(F)F`, for which the inhibition is 48.8% (active).
Take `COc1cccc2c1C(=O)c1c(O)c3c(c(O)c1C2=O)C[C@@](O)(C(=O)CO)C[C@@H]3OC1CC(N)C(O)C(C)O1` (stereo not given in full): the inhibition was 87.5% (active).
Take `CN(C)CCNc1ccc2ncn3c4ccc(O)cc4c(=O)c1c23`: the inhibition is 81.6% (active).
In the case of `CCN(CC(=O)Nc1ccc(NC(C)=O)cc1)C(=O)C1(c2ccc(Cl)cc2)CCC1`, the inhibition is 40.1% (inactive).
The same measure, in the same setting: then `COc1cccc2c1C(=O)c1c(O)c3c(c(O)c1C2=O)CC(O)(C(C)=O)CC3OC1CC(O)C(O)C(C)O1` (stereo not given), with 50.7% (active); and `Cc1ccc(C#CC[N+]2(CC#Cc3ccc(C)cc3)CCCCC2)cc1`, with 74.2% (active); and `O=C(N/N=C/c1ccc(O)cc1)c1ccc(COc2cc(Cl)ccc2Cl)o1`, with 42.3% (active).
Same read-out and setting: the figure for `CCCCn1c2c(c(=N)c3c1CCC3)CCC2` is 80.5% (active); for `Cc1c(C(C)C)c(=O)n(-c2ccc(S(=O)(=O)NCc3ccccc3)cc2)n1C` it is 54.3% (active).
